Among all 300,000 compounds or so, about 2,500 (0.83%) were called active. Rule as the data show it: active = inhibition above about 60%; inconclusive = no clear call, values can overlap the other calls; inactive = below that. Shown is part of a subset that was picked to be rich in actives.

This assay in a line: 5' untranslated region of α-synuclein, MLPCN primary screen (AID 1813).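 Also: H4 neuroglioblastoma cells stably carrying SNCA 5'UTR luciferase fusion; 0% = DMSO wells and 100% = positive control.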 The following applies: alpha-synuclein 5'UTR reporter, inhibitor activity; active compounds read high; tested at 7.5 µM.
By inhibition is commonly meant the drop in the measured response relative to a control, in per cent. For the molecule `Cc1ccc(P(=S)(c2ccc(C)o2)N2CCOCC2)o1`, the inhibition was -9.28% (inactive).

As for `COc1ccc2c(c1O)-c1cccc3c1[C@@H](C2)N(C)CC3`, the inhibition is -3.62% (inactive).

For `CNP1(NC)=Nc2nn(-c3ccccc3)c(N)c2C(c2ccccc2)=N1`, the inhibition was 9.19% (inactive).

Turning to `Cc1c(Oc2cc(NN3CCCCC3)c([N+](=O)[O-])cc2[N+](=O)[O-])cccc1[N+](=O)[O-]`, the inhibition was 15.3% (inactive).

`Cc1ccc(Cn2c(C)c3cnn(CC(=O)N4CCC5(CC4)OCCO5)c(=O)c3c2C)cc1`: the inhibition is 12% (inactive).

Turning to `c1cc2c(cc1[C@H]1OC[C@H]3[C@@H]1CO[C@@H]3c1ccc3c(c1)OCO3)OCO2`, the inhibition was 72.8% (active).

Regarding `CC(C)n1c(=O)c(C=Nc2ccc(Br)cc2)c(O)n(Cc2ccco2)c1=O`, the inhibition was -1.22% (inactive).

For `CCOc1ccc(-c2cc(C)[n+](CCN(CC)CC)c(-c3ccc(OCC)cc3)c2)cc1`, the inhibition is 95.2% (active).

With `CCN(N=Nc1nonc1OC)c1nonc1OC`, the inhibition is -2.32% (inactive).

As for `CCCCCCCCCCCCn1ccc(=N)cc1`, the inhibition is 104% (active).

As to `Cc1cccc2c(CCN)c[nH]c12`, the inhibition was 10.6% (inactive).

Turning to `CN(C)c1ccc(/C=C2\CC3C4CC=C5CC(O)CCC5(C)C4CCC3(C)C2=O)cc1` (stereo not given), the inhibition is 8.56% (inactive).

As for `CN1CCN(c2cc(N3CCNCC3)ccc2[N+](=O)[O-])CC1`, the inhibition was 9.3% (inactive).

For `O=C(OCCN1CCOCC1)C1(c2ccccc2)CCCC1`, the inhibition was 1.68% (inactive).

Consider `Cc1nc2ccc(N3CCN(C)CC3)cc2nc1C`, for which the inhibition is -72% (inactive).

For the molecule `COc1cccc(-c2nc3ccc(N4CCN(C)CC4)cc3[nH]2)c1`, the inhibition was 68.9% (active).

For `c1cc2c(cc1CCNC1CCCCCC1)OCO2`, the inhibition is 2.86% (inactive).

For `CSc1nc2ccc(C)cc2c(=O)n1-c1cccnc1`, the inhibition is -1.34% (inactive).

With `O=C1/C(=C\c2ccc3c(c2)OCO3)N2CCC1CC2`, the inhibition was 17.4% (inactive).

With `Cc1cccc(NC(=O)N2CC3CC(C2)c2cccc(=O)n2C3)c1` (stereo not given), the inhibition is 13.7% (inactive).

The values above are taken from PubChem BioAssay AID1813 (Broad Institute, 2009).
